Among all 5,500 compounds or so, about 2,000 (36%) were called active. Not shown: some 18% with an inconclusive outcome. No stated cut-off is given here; in the data, active means normalized growth mostly below about 0.91 (no sharp cut-off); inconclusive means no clear call, values can overlap the other calls; inactive means mostly above about 0.92. The list shows a part of the results.
Assay: chemical genetic growth profiling, strain panel (AID 1159580);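 further: tested at 20 µM; growth read once vehicle control cultures reached saturation at 30 °C; 1 = growth at the plate median or of vehicle wells; lower values mean less growth of the strain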
Conditions: S. cerevisiae deletion strains, growth OD

Measured: normalized growth

CC(C)=CCC/C(C)=C/COc1ccc2ccc(=O)oc2c1
inactive: locus YAL021C, strain ccr4, hits give low values 0.994 | locus YAL026C, strain drs2, hits give low values 0.999 | locus YAL030W, strain snc1, hits give low values 0.986 | locus YBL061C, strain skt5, hits give low values 0.985 | locus YBR009C, strain hhf1, hits give low values 0.976 | locus YBR023C, strain chs3, hits give low values 0.982 | locus YBR171W, strain sec66, hits give low values 0.981 | locus YBR231C, strain swc5, hits give low values 0.996 | locus YBR279W, strain paf1, hits give low values 0.99 | locus YCL011C, strain gbp2, hits give low values 0.978 | locus YCL016C, strain dcc1, hits give low values 0.988 | locus YCL061C, strain MRC1, hits give low values 1 | locus YCL069W, strain vba3, hits give low values 0.985 | locus YCR088W, strain abp1, hits give low values 0.99 | locus YDL005C, strain med2, hits give low values 1 | locus YDL040C, strain nat1, hits give low values 0.986 | locus YDR001C, strain nth1, hits give low values 0.993 | locus YDR069C, strain doa4, hits give low values 0.998 | locus YDR137W, strain rgp1, hits give low values 0.893 | locus YDR159W, strain sac3, hits give low values 1.01 | locus YDR195W, strain ref2 1.04 | locus YDR297W, strain sur2, hits give low values 0.984 | locus YDR334W, strain swr1, hits give low values 0.992 | locus YDR335W, strain msn5, hits give low values 1 | locus YDR392W, strain spt3, hits give low values 0.952 | locus YEL003W, strain gim4, hits give low values 0.997 | locus YEL037C, strain rad23, hits give low values 0.991 | locus YEL061C, strain CIN8 (second series), hits give low values 0.993 | locus YER015W, strain faa2, hits give low values 1 | locus YER016W, strain bim1, hits give low values 0.986 | locus YER111C, strain swi4, hits give low values 1 | locus YER155C, strain BEM2 (second series), hits give low values 0.999 | locus YFR010W, strain ubp6, hits give low values 1 | locus YGL167C, strain pmr1, hits give low values 0.985 | locus YGL173C, strain kem1, hits give low values 0.99 | locus YGL227W, strain vid30, hits give low values 0.992 | locus YGL240W, strain doc1, hits give low values 0.999 | locus YGL253W, strain hxk2, hits give low values 0.994 | locus YHR013C, strain ard1, hits give low values 0.971 | locus YHR027C, strain rpn1, hits give low values 0.998 | locus YHR030C, strain SLT2, hits give low values 0.948 | locus YHR079C, strain IRE1, hits give low values 0.969 | locus YHR142W, strain chs7, hits give low values 0.962 | locus YJL092W, strain hpr5, hits give low values 1 | locus YJL095W, strain BCK1 (second series), hits give low values 0.987 | locus YJL095W, strain BCK1, hits give low values 0.937 | locus YJL115W, strain asf1, hits give low values 1 | locus YJL129C, strain trk1, hits give low values 0.911 | locus YJL154C, strain vps35, hits give low values 0.99 | locus YJL164C, strain tpk1, hits give low values 0.966 | locus YJL166W, strain qcr8, hits give low values 0.99 | locus YJL187C, strain SWE1, hits give low values 0.99 | locus YJR066W, strain TOR1, hits give low values 0.932 | locus YKL160W, strain elf1, hits give low values 0.976 | locus YKR026C, strain gcn3, hits give low values 0.99 | locus YKR091W, strain srl3, hits give low values 0.985 | locus YLL001W, strain dnm1, hits give low values 1 | locus YLL026W, hits give low values 0.984 | locus YLL041C, strain sdh2, hits give low values 0.983 | locus YLR027C, strain aat2, hits give low values 0.974 | locus YLR113W, strain HOG1, hits give low values 0.944 | locus YLR221C, strain rsa3, hits give low values 0.976 | locus YLR258W, strain gsy2, hits give low values 0.981 | locus YLR262C, strain YPT6 (second series), hits give low values 0.932 | locus YLR320W, strain mms22, hits give low values 0.974 | locus YLR342W, strain FKS1, hits give low values 0.97 | locus YLR357W, strain rsc2, hits give low values 1.01 | locus YLR370C, strain arc18, hits give low values 0.999 | locus YLR384C, strain iki3, hits give low values 0.992 | locus YML120C, strain ndi1, hits give low values 0.973 | locus YMR058W, strain fet3, hits give low values 1 | locus YMR125W, strain sto1, hits give low values 0.996 | locus YMR129W, hits give low values 0.993 | locus YMR205C, strain PFK2, hits give low values 0.96 | locus YMR231W, strain pep5, hits give low values 0.965 | locus YNL071W, strain lat1, hits give low values 0.965 | locus YNL183C, strain NPR1, hits give low values 0.912 | locus YNL209W, strain ssb2, hits give low values 0.983 | locus YNL248C, strain rpa49, hits give low values 0.981 | locus YNL322C, strain KRE1 (second series), hits give low values 0.994 | locus YNR049C, strain mso1, hits give low values 0.996 | locus YOR001W, strain rrp6, hits give low values 0.989 | locus YOR070C, strain gyp1, hits give low values 0.983 | locus YOR080W, strain dia2, hits give low values 0.997 | locus YOR083W, strain WHI5, hits give low values 0.978 | locus YOR106W, strain vam3, hits give low values 0.933 | locus YOR231W, strain MKK1, hits give low values 0.968 | locus YOR265W, strain rbl2, hits give low values 0.973 | locus YOR270C, strain vph1, hits give low values 0.896 | locus YOR290C, strain snf2, hits give low values 0.968 | locus YPL051W, strain arl3, hits give low values 0.987 | locus YPL078C, strain atp4, hits give low values 0.983 | locus YPL106C, strain sse1, hits give low values 1.01 | locus YPL240C, strain hsp82, hits give low values 0.992 | locus YPL256C, strain CLN2, hits give low values 0.917
